# Source: PubChem (National Center for Advancing Translational Sciences (NCATS))
# LASV entry inh: inhibitors of Lassa virus binding or cell entry; hit rate 1.2% among 300,000; Lassa virus pseudotype entry inhibition, cell reporter; AID 540256; Potency, µM (series often up to 37.9 µM), for the others: top-dose activity change, negative = inhibition, hits mostly inhibitors; calls by dose curve; tested in HEK293 cells; also: potency is read from the fitted curve at half-maximal effect; % is scaled to controls: 0 for no effect and ±100 for the full control effect; nearly all actives have a fitted effect of over 50% in size
# MARV entry inh: Marburg virus entry inhibition; AID 540276; Marburg virus pseudotyped entry inhibition, cell reporter; hit rate 1.8% among 300,000; Potency, µM (highest dose often 37.8 µM), for the others: at the highest dose activity change, negative = inhibition, hits mostly inhibitors; calls by dose curve; tested in HEK293 cells; also: potency is read from the fitted curve at half-maximal effect; % is scaled to controls: 0 for no effect and ±100 for the full control effect
# Shiga inhibitor: inhibitors of Shiga toxin in Vero cells; Vero cells, Shiga toxin protein synthesis inhibition reporter; inhibition, % at 38.7 µM; hit rate 9.2% among 290,000; AID 2315; in the data active = inhibition mostly above about 28%, no sharp cut-off; inactive = mostly below about 43%; also: 0% is about no effect
# Cycloheximide cs: counter-screen hit for Shiga toxin inhibitors, cycloheximide | max response, % | hit rate 12% among 300,000 | cell reporter, cycloheximide protein synthesis inhibition counterscreen; in the data active = max response mostly above about 13%, no sharp cut-off; inactive = mostly below about 14%; also: read at 38.3 µM for the half of the compounds with a filed dose; 0% is about no effect
# * marks the source's active call; other numbers are inactive results; ? = inconclusive; . = no result shown; [ ] = remark or other dose. In the library only some 12% were active in any assay of this set; here they are far more common.
SMILES,LASV entry inh,MARV entry inh,Shiga inhibitor,Cycloheximide cs
O=C(Nc1nc2cc3c(cc2s1)OCCO3)C1CCCCC1,10µM*,?,.,.
Nc1nonc1-n1nnc(C(=O)N/N=C/c2ccc3c(c2)OCO3)c1-c1ccccc1,.,19.2%[46.1 µM],53.2,-1.7
Cc1ccc(S(=O)(=O)N2CCOC2CNC(=O)C(=O)NCCCN2CCOCC2)cc1 (stereo not given),.,.,11.5,2.6
Oc1ccc(N2Cc3ccccc3C2)cc1,?,?,14.6,19.7*
COC(=O)C1OC2(OC1C(=O)OC)c1ccccc1-c1ccccc12 (stereo not given),2.0%,7.0%,7.8,8.0
C[C@H](NC(=O)c1nc[nH]c1C(=O)NCC(=O)OCc1ccccc1)c1ccccc1,.,.,10.2,-0.6
CSc1ccccc1NC(=O)c1cccnc1,36.5%[14.3 µM],0.1%,10.8,14.5*
CCN(CC)CCN(C(=O)c1ccc(CN2CCCCC2)o1)C(C(=O)NC1CCCCC1)c1ccc(F)cc1 (stereo not given),-0.1%[46.1 µM],5.01µM*,60.1*,42.4*
Cc1ccc(O)c(NC(=O)C2CC(c3cccc(Br)c3)=NO2)c1 (stereo not given),?,-13.4%[46.1 µM],3.8,3.7
CCCC(=O)NNC(=O)CCC(=O)NCc1ccccc1,-7.4%,-0.4%,-18.8,2.1
COc1ccccc1Nc1c2c(nc3ccc(NC(=O)c4ccc(OC)c(OC)c4)cc13)CCCC2,?,2.24µM*,.,.
Cc1ccc(-n2nnc(C(=O)Nc3cc(F)ccc3F)c2C)cc1F,?,0.5%[46.1 µM],.,.
c1ccc(-c2noc(CC3CCCCC3)n2)nc1,.,.,82*,50*
O=C(Cc1ccc(F)cc1)Nc1nnc(SCC(=O)NC2CCCC2)s1,0.9%,-20.1%,3.1,-4.6
Cc1cc(O)c(C(=O)/C=C/c2ccccc2)c(=O)o1,-12.0%,-21.3%,44.0*,13.5
CC[N@+]1(C)CCC[C@H](OC(=O)C(O)(c2ccccc2)c2ccccc2)C1,.,8.8%,.,.
Cc1ccc(-c2ccc(/C=C(\C#N)C(N)=S)n2C)cc1,?,-10.6%,61.1*,59.3*
O=c1[nH]c(=S)[nH]c(O)c1N=Nc1ccc2c(c1)OCO2,?,?,46.1*,23.5*
CCCC(C(=O)NCCC(C)C)N(Cc1ccccc1)C(=O)c1snc(C(N)=O)c1N (stereo not given),.,.,-6.3,-3.4
CC(=O)N(Cc1ccc(F)cc1)C1=C(NCc2ccccc2)C(=O)c2ccccc2C1=O,6.31µM*,?,19.2,15.0
COc1ccccc1Cc1nc2ccccc2nc1SCC(=O)NCc1ccc(F)cc1,5.2%[46.1 µM],.,.,.
Clc1ccc(SCCCCN2CCNCC2)cc1,?,?,65.0,39.4*
COc1ccc(NC(=O)CCCOc2ccc(Cl)c(C)c2)cc1S(=O)(=O)N1CCOCC1,-25.4%,?,.,.
O=C(CSc1nc2ccccc2[nH]1)c1ccccc1F,?,1.0%[46.1 µM],91.6*,40.2*
Cc1ccc(C(=O)N2CCCC2)cc1S(=O)(=O)Nc1cccc(C)c1C,-20.3%[46.1 µM],-17.1%[46.1 µM],-15.8,-0.6
SMILES,LASV entry inh,MARV entry inh,Shiga inhibitor,Cycloheximide cs
O=C(CC(SCCO)c1ccc(F)cc1)c1ccco1 (stereo not given),0.2%,-8.1%,104.2*,52.5*
O=C(Nc1ccc2c(c1)Cc1ccccc1-2)c1ccco1,?,-28.3%,141.5*,45.1*
O=C(O)Cc1ccc(NC(=O)Nc2cccc(Cl)c2)cc1,20.5%[46.1 µM],1.9%[46.1 µM],-8.8,-3.3
CCOC(=O)N1CCN(S(=O)(=O)c2ccc(C(=O)NNc3nc4c(C)cccc4s3)cc2)CC1,?,?,6.7,-2.3
O=C(CCN1C(=O)C2C3C=CC(C3)C2C1=O)NCCc1ccccc1 (stereo not given),8.7%,?,19.1,9.7*
c1ccc(-c2cnnc(N3CCCCC3)n2)cc1,12.2%,?,112.3*,32.9*
COC(=O)c1c(C(=O)OC)c(-c2ccc(Cl)cc2)n2c1CS(=O)(=O)C2,-15.6%,3.0%[46.1 µM],-10.0,-3.4
CCCCNC(=O)C1=CC(c2ccc3c(c2)OCO3)=NS(=O)(=O)N1C,13.2%[46.1 µM],23.3%[46.1 µM],.,.
Clc1ccc(Cc2nc(-c3ccncc3)no2)cc1,.,.,38.4,16.9*
CC(O)CNc1nc(Cl)c(C#N)s1 (stereo not given),18.6%,-13.1%[46.1 µM],13.8,2.0
Cc1cc(NN)nc(Cc2ccccc2)n1,?,-38.9%[46.1 µM],-2.9,-1.8
O=C1/C(=C\c2ccc(O)c(O)c2)Oc2cc(O)ccc21,.,.,19.3,6.7
COc1ccc(-c2nnc(SCC(=O)c3ccc[nH]3)o2)cc1,?,-26.4%,151.4*,35.9*
CSc1cccc(NC(=O)COc2ccccc2C)c1,-0.1%,-22.3%[46.1 µM],47.5*,15.7*
N=c1oc2cc(O)ccc2cc1C(=O)Nc1ccc(Cl)cc1,13.9%[46.1 µM],?,114.3*,42.9*
Cc1ccc(C(=O)n2c(N)nc3ccccc32)cc1,?,7.94µM*,-21.4,3.6
COCCOC1CCN(C(=O)c2cc(COc3ccc(F)cc3F)on2)CC1,1.0%,11.4%,75.2,22.8*
Cc1ccc(NC(=O)N2CCCCCC2)c(C)c1,.,.,62.2*,49.8*
COc1cccc(N(C(=O)c2ccco2)C(C(=O)NC2CCCC2)c2ccc(N(C)C)cc2)c1 (stereo not given),-11.1%,-17.0%,17.2,19.8*
CC(=O)c1cccc(NC(=O)c2cnccn2)c1,.,.,-1.9,1.0
CCc1nnc(NC(=O)CSc2ccc(Cl)cc2)s1,-1.2%,-0.3%,2.5,-0.3
CN(C)C(=O)Nc1ccc(-n2nc(C(C)(C)C)oc2=O)c(Cl)c1,.,.,-1.2,-1.8
Cc1ccc(Sc2ncccc2COC(=O)Nc2c(C)cccc2C)cc1,2.82µM*,-15.3%,-6.5,2.4
CCOCCCN(C(=O)Nc1ccc(Cl)cc1)C1CCN(C(C)=O)CC1,3.2%[46.1 µM],.,.,.
Cc1ccc(C(=O)NCc2n[nH]c(=S)n2-c2ccccc2)cc1[N+](=O)[O-],0.4%[46.1 µM],-0.6%[46.1 µM],-8.6,9.1
SMILES,LASV entry inh,MARV entry inh,Shiga inhibitor,Cycloheximide cs
COc1cc2nc(N(CCN(C)C)C(=O)c3ccc(S(=O)(=O)N(C)CC4CCCO4)cc3)sc2cc1OC (stereo not given),-0.7%,-21.6%,-6.3,-1.7
COc1ccc(/C=C/C(=O)O)cc1,.,.,21.4,4.7
COc1cccc(CN(C)C(=O)C2CCC(=O)N(Cc3cccc(F)c3)C2)c1 (stereo not given),12.4%,21.5%,-24.2,1.1
C/C(=N\NC(=O)C(N)=O)c1cccc(C(F)(F)F)c1,-2.5%,17.1%[46.1 µM],9.3,4.5
CC(=O)Nc1ccc(NC(=O)C2CC(=O)N(c3ccccc3Cl)C2)cc1 (stereo not given),14.4%[46.1 µM],13.4%[46.1 µM],-10.0,3.9
CC1CCCCN1C(=O)CSc1nc2ccccc2[nH]1 (stereo not given),11.5%,14.8%[46.1 µM],81.3*,32.6*
COCCCNC(=O)/C=C1\Sc2ccccc2N(Cc2ccccc2F)C1=O,.,.,43.6,31.6*
N#Cc1c(-c2ccccc2)ccnc1Oc1ccccc1,12.1%,?,58.6*,24.1*
Nc1cc(N)nc(SCCc2ccccc2)n1,-1.8%,?,26.3,16.5*
COc1ccc(OCCN2C(=O)c3ccccc3C2=O)c([N+](=O)[O-])c1,14.8%[46.1 µM],9.9%[46.1 µM],61.8*,95.6*
Cc1ccccc1CN1CCN(Cc2ccc3cccc(F)c3n2)CC1CCO (stereo not given),3.8%[46.1 µM],?,-1.7,-1.5
